Bioassay records (PubChem BioAssay)
CHX counter-1: Cycloheximide Counterscreen for Small Molecule Inhibitors of Shiga Toxin; cell reporter, cycloheximide protein synthesis inhibition counterscreen; max response, %; 12% of 300,000 active; in the data active means max response mostly above about 13%, no sharp cut-off; inactive means mostly below about 14%; further: read at 38.3 µM for the half of the compounds with a filed dose; 0% is about no effect
Shiga toxin inh: A qHTS for Small Molecule Inhibitors of Shiga Toxin; Vero cells, Shiga toxin protein synthesis inhibition reporter; inhibition, % at 38.7 µM; 9.2% of 290,000 active; in the data active means inhibition mostly above about 28%, no sharp cut-off; inactive means mostly below about 43%; further: 0% is about no effect
AmpC inh detg: qHTS Inhibitors of AmpC Beta-Lactamase (assay with detergent); AmpC hydrolysis of nitrocefin, absorbance 480 nm, 0.01% Triton; AID 485294, 2010; P00811; 0.041% of 370,000 active; Potency, µM (doses to about 114 µM), without a hit: top-dose activity change, negative = inhibition, actives largely listed as inhibitors; active means well fitted curve in the direction sought with a large enough effect; inconclusive means small, poorly fitted or top-dose-only effect, or another doubt; inactive means no such curve, though single readings can be large; an effect the other way counts as inactive or inconclusive;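 further: potency means the concentration at half of the fitted maximal effect; 0% = no-compound wells and -100% = no-enzyme wells; nearly all actives have a fitted effect of over 25% in size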
Target sequence (P00811 whole entry, looked up): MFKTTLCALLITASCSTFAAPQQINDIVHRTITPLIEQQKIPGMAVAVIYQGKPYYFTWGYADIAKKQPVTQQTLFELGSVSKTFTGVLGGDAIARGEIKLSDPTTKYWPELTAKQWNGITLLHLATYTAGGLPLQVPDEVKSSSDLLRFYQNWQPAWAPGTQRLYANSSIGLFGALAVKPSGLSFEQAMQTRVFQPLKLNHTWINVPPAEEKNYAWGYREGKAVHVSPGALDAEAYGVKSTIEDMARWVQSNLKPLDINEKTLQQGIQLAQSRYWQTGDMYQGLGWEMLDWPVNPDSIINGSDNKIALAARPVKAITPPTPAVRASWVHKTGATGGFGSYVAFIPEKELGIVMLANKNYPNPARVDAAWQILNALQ
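20 mM phosphate pH 7.0 + 0.01% (detergent screen) or 0.0001% Triton X-100; 5.3 nM AmpC reagent; cpd preinc 15 min RT; nitrocefin (800 uM stock) to start; A480 q20 s × 4 min; Activity was normalised to no-enzyme and no-compound control wells.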
AmpC inh no detg: qHTS Inhibitors of AmpC Beta-Lactamase (assay without detergent). P00811. AmpC nitrocefin hydrolysis, absorbance 480 nm, 0.0001% Triton. Potency, µM (doses to about 57.1 µM), for the others: at the highest dose activity change, negative = inhibition, actives largely listed as inhibitors. 0.52% of 330,000 active; active means well fitted curve in the direction sought with a large enough effect; inconclusive means small, poorly fitted or top-dose-only effect, or another doubt; inactive means no such curve, though single readings can be large; an effect the other way counts as inactive or inconclusive;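 further: potency means the concentration at half of the fitted maximal effect; plate controls were no compound for no effect and no enzyme for full effect; nearly all actives have a fitted effect of over 20% in size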
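20 mM phosphate pH 7.0 + 0.01% (detergent screen) or 0.0001% Triton X-100; 5.3 nM AmpC reagent; cpd preinc 15 min RT; nitrocefin (800 uM stock) to start; A480 q20 s × 4 min; Activity was normalised to no-enzyme and no-compound control wells.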
NS1 function inh: qHTS Assay for Inhibitors of Influenza NS1 Protein Function; Potency, µM (titrated, usually from 46.1 µM), inactives show at the highest dose activity, positive = more growth; 0.4% of 270,000 active; further: potency means the concentration at half of the fitted maximal effect; actives are rising curves; nearly all actives have a fitted effect of over 50% in size
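Compounds were scored for reversing the slow growth caused by influenza A NS1 in S. cerevisiae, measured by optical density at 600 nm. Assay medium contained 2% galactose at pH 6.0; NS1-free yeast of the same strain were the positive control.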
CHX counter-2: Cycloheximide Counterscreen for Small Molecule Inhibitors of Shiga Toxin (Confirmatory). shares compounds with Shiga toxin inh. Cycloheximide counterscreen, protein synthesis reporter, Shiga toxin assay. Potency, µM (titrated, usually from 38.3 µM), without a hit: at the highest dose activity (activation), usual class: activators. 3% of 510 active. AID 2318, 2010; further: potency means the concentration at half of the fitted maximal effect; 0% is about no effect
NS1 inh valid: Assay for Inhibitors of Influenza NS1 Protein Function: Hit Validation; shares compounds with NS1 function inh; influenza NS1 function cell assay, 15-point titration; activity change, negative = inhibition, % at 32.9 µM; 1,400 tested, under 10 active; further: 0% is about no effect
Starred values were filed as active, the others as inactive; ? = inconclusive; . = not tested or not shown; ! = not confirmed by another sample. Many of the other results were omitted from the sample, so hits are more common in it than they were. Unless noted, the call rests on the fitted dose curve.

SMILES	CHX counter-1	Shiga toxin inh	AmpC inh detg	AmpC inh no detg	NS1 function inh	CHX counter-2	others
CCCCn1c(O)c(N=Nc2ccccn2)c2ccccc21	7	8	?	32%	-18%	.
O=C(Nc1cc(Oc2ccccc2)cc([N+](=O)[O-])c1)C12CC3CC(C1)CC(n1cnc(Cl)n1)(C3)C2	10	16	-8%	-24%	2.2µM*	.	NS1 inh valid=?
c1ccc(CN2CCN(c3nc4ccccc4c4ccccc34)CC2)cc1	2	-11	-14%	-2%	-51%	.
O=C(Cn1c2c(sc1=O)C1c3ccccc3OCC1CS2)Nc1ccc(Cl)c(Cl)c1 (stereo unspecified)	11	9	?	-35%	20µM*	.	NS1 inh valid=-5
COc1cc(CN2CCN(CC#Cc3ccccc3)CC2CCO)cc(OC)c1 (stereo unspecified)	8	20*	-6%	149%	-11%	-1%
COC(=O)[C@@]1(Cc2ccc(F)cc2)[C@H]2c3cc(C(=O)N4CCCC4)n(CCc4ccc(O)c(O)c4)c3C[C@H]2CN1C(=O)c1ccccc1	7	53*	?	273%	8.9µM*	1%	NS1 inh valid=4
Cc1cccc(Cn2cc(SCC(=O)Nc3nccs3)c3ccccc32)c1	8	23*	?	-18%	-3%	?
Cc1cnc(NC(=O)CCCNC(=O)c2ccc(Cl)cc2)s1	.	.	3%	-5%	.	.
Cc1cc(NC(=O)CSc2nnc(-c3cccs3)n2N)no1	-3	-17	3%	-5%	?	.	NS1 inh valid=-7
CS[C@]12C(=O)C[C@]3(C)[C@@H](CC[C@@]3(O)C(=O)CO)[C@@H]1CCC1=CC(=O)CC[C@]12C	.	.	.	.	-11%	.
O=C1C=CC(=O)C(C2=C3C(=O)N(CCc4ccccc4)CC(=O)N3CCC2)=C1	4	18	?	-43%	14µM*	.	NS1 inh valid=3
CC(=O)c1ccc(NC(=O)C(C)Sc2nnc(C3CCCCC3)o2)cc1 (stereo unspecified)	6	47*	3%	27%	-13%	-2%
CCC(=O)N1CCC2(CC1)Oc1ccc(Cl)cc1C(=O)C21CC(c2ccccc2)=NO1 (stereo unspecified)	-5	-10	1%	150%	?	.	NS1 inh valid=?
CCOCCCNC(=S)NC1CC2CCC(C1)N2Cc1ccccc1 (stereo unspecified)	-2	-18	2%	-25%	-2%	.
CCC(=O)N1CCN(c2ccccc2NC(=O)c2ccc([N+](=O)[O-])o2)CC1	7	55*	-4%	13%	2%	?
CCOc1cc(NC(=O)c2ccccc2[N+](=O)[O-])c(OCC)cc1NC(=O)CC(C)C	1	-4	-10%	86%	1%	.
Cc1cc(NC(=O)c2ccc3c(c2)N(Cc2cccc(Cl)c2)C(=O)c2ccccc2S3(=O)=O)ccc1Br	.	.	-10%	.	.	.
COc1cc(O)c2c(c1)oc(=O)c1c3cc(O)c(O)cc3oc21	21*!	33*	.	.	.	8%
CCCCN(CC)C(=O)CSc1nc2ccccc2c(=O)n1Cc1ccco1	.	.	10%	.	.	.
O=C(O)c1ccn(Cn2cnc3ccccc32)n1	7	27*	-8%	-10%	?	-1%
CC(=O)c1c(COC(=O)c2cccnc2)nc2ccccc2[n+]1[O-]	1	-20	-20%	-14%	5µM*	.	NS1 inh valid=18
Cc1cc(NC(=O)c2cc(F)c(F)cc2Cl)no1	-1	35*	11%	0%	15%	6%
Cc1ccc(NC(=O)c2cc(S(=O)(=O)N3CCCCC3)ccc2N2CCOCC2)cc1F	1	31*	10%	15%	3%	-1%
Cc1nc(-c2cccc(C(F)(F)F)c2)sc1C(=O)O	11	58*	-2%	-17%	-44%	5%
COc1ccc(NC(=O)CN2CCCC2)cc1	13	.	?	-19%	22%	.
SMILES	CHX counter-1	Shiga toxin inh	AmpC inh detg	AmpC inh no detg	NS1 function inh	CHX counter-2	others
COc1ccc2nc(SCC(=O)Nc3ccc4c(c3)CCC4)[nH]c2c1	5	42*	-6%	-43%	7%	0%
O=C(Nc1nc(N2C(=O)c3ccccc3C2=O)n(-c2ccccc2)n1)c1ccccc1	11	35*	-6%	-27%	-6%	-2%
CCOC(=O)c1cn(Cc2ccc(C)cc2)nn1	11	45*	-2%	-12%	10%	-3%
COc1ccc(/C=N/NC(=O)c2ccc3ccccc3c2)cc1OS(=O)(=O)c1ccc(NC(C)=O)cc1	-1	21	-3%	-17%	10µM*	.	NS1 inh valid=24
N#Cc1c(-c2cccs2)nc(SCC(=O)c2cccs2)[nH]c1=O	-3	-20	?	10%	24%	.
COc1cccc(NC(=O)Cc2nnc(SCC(=O)c3ccccc3)n2C)c1	10	17	3%	13%	7.9µM*	.	NS1 inh valid=-5
CCOC(=O)C1=C(C)Nc2nc(SCC)[nH]c(=O)c2C1c1ccncc1 (stereo unspecified)	6	10	-3%	31%	?	.	NS1 inh valid=-15
COc1ccc(NC(=O)NNC(=O)c2ccc3ccccc3c2O)c(OC)c1	-2	27*	6%	-45%	12%	0%
CCCn1c(SCC(=O)NCc2ccccc2)nnc1-c1ccncc1	-5	-8	3%	1%	3%	.
Cc1ccsc1C(=O)N1CCc2ccccc2C1	15	36*	1%	-5%	-5%	?
COc1ccc(C(=O)/C=C/c2ccc(N3CCCCC3)c([N+](=O)[O-])c2)c(OC)c1	4	-6	-4%	-10%	11%	.
Oc1c(C(c2ccccc2)N2CCCCC2)sc2ncnn12 (stereo unspecified)	-2	-5	-3%	-11%	?	.	NS1 inh valid=1
O=C(CO)[C@@H](O)C(O)[C@@H](O)CO (stereo partly specified)	-3	-3	.	.	.	.
CN1OC2C(=O)N(c3ccccc3)C(=O)C2C1c1ccc(F)cc1 (stereo unspecified)	3	71	0%	67%	?	.	NS1 inh valid=12
CCN1CCN(CCNC(=O)c2ccc(CS(=O)(=O)c3c(Cl)cccc3Cl)o2)CC1	-4	8	4%	69%	?	.	NS1 inh valid=-16
Cc1cccc(C(=O)NNC(=O)c2cccc(C)c2)c1	8	3	1%	-9%	4%	.
CCOc1ccc(NC(=O)CCS(=O)(=O)c2ccc3c(c2)CCCN3C(C)=O)cc1	-1	31	0%	22%	11µM*	.	NS1 inh valid=11
Cc1ccc(N2CC(C(=O)Nc3nnc(SCC(=O)N4CCOCC4)s3)CC2=O)cc1 (stereo unspecified)	0	3	4%	-4%	2%	.
